FLuc inh – blocks purified firefly luciferase enzyme activity | P08659 | purified P. pyralis luciferase, luminescence, biochemical | Potency, µM (top dose mostly 115 µM), actives largely listed as inhibitors | 2.5% of 76,000 active; note: nearly all actives have a fitted effect of over 65% in size
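Purified 10nM P. pyralis luciferase with 10uM D-luciferin and 10uM ATP in 50mM Tris acetate pH 7.5, 10mM Mg acetate, 0.01% Tween-20, 0.05% BSA. qHTS titration; luminescence read by CCD imager.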
HEK cytotox – cytotoxic compounds in HEK 293 cells | AID 1345083 | 6.6% of 94,000 active | Potency, µM (highest dose often 115 µM), without a hit: top-dose activity change, negative = cytotoxicity, usual class: inhibitors | HEK 293 viability, ATP luminescence (CellTiter-Glo), 48-72 h; note: nearly all actives have a fitted effect of over 60% in size
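ATP-coupled CellTiter-Glo luminescence served as viability read-out, recorded 10 min after reagent addition at room temperature. HEK 293 cells, 250 cells/well, had been incubated with pintool-transferred compound for 48 or 72 hr at 37 degree Celsius.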
3T3 cytotox – kills NIH 3T3 cells. NIH 3T3 viability, CellTiter-Glo ATP luminescence, 48-72 h. Potency, µM (highest dose often 96.7 µM), for inactives: at the top dose activity change, negative = cytotoxicity, hits mostly inhibitors. 4.3% of 94,000 active; note: nearly all actives have a fitted effect of over 55% in size
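Viability of NIH 3T3 cells after 48 or 72 hr compound treatment at 37 °C was assessed by CellTiter-Glo, with luminescence imaged following a 10 min room-temperature step.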
hNpr1 antagonist – antagonists of human natriuretic peptide receptor Npr1; P16066; HEK293 hNpr1 GloSensor cGMP, ANP-stimulated luminescence; Potency, µM (titrated, usually from 46.3 µM), for the others: top-dose activity change, negative = inhibition, usual class: inhibitors; 1.6% of 76,000 active; calls by dose curve; note: nearly all actives have a fitted effect of over 60% in size
Target sequence (P16066 whole entry, looked up): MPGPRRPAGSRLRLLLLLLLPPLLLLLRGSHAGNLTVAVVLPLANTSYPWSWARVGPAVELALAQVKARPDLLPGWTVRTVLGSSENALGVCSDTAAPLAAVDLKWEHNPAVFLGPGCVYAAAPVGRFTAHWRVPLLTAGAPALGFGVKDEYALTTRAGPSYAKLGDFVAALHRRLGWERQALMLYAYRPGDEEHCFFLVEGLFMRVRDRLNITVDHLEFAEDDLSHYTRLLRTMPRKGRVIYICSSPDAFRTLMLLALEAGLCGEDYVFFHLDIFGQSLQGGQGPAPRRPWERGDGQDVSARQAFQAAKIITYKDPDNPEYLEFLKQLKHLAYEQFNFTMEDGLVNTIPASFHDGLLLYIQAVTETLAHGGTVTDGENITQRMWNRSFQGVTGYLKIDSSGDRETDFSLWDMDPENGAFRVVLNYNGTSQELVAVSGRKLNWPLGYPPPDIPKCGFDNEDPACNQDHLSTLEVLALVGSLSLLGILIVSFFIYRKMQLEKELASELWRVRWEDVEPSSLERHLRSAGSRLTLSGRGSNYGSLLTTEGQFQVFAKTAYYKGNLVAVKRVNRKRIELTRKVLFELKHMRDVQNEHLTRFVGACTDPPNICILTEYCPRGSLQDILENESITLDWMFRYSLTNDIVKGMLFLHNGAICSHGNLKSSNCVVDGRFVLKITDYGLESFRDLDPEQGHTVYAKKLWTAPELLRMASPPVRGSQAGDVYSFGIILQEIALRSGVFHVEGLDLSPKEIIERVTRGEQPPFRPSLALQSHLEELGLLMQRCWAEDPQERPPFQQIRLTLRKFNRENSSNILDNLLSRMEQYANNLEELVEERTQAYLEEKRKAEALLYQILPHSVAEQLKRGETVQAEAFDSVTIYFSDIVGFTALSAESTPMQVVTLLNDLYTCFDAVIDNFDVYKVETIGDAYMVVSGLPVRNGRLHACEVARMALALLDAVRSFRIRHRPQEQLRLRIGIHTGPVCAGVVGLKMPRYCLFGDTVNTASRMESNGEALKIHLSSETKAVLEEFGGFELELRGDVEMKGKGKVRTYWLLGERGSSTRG
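Compound pre-incubated 30 min at room temperature on GloSensor-loaded HEK293 cells stably carrying hNpr1 and the pGS-40F cGMP biosensor. Stimulation uses hNppA at 0.1 nM final; luminescence is taken at baseline and 20 min post-agonist.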
Active calls of the source: *; i = inactive; ? = inconclusive; nt = no result given; ! = not active in a repeat; [ ] = dose if it differs, or a comment. Rows were chosen to be rich in hits. Some 11% of all compounds tested hit in one or more screens of this group. Unless noted, calls come from the whole dose curve; as a rule, active = well fitted curve in the direction sought with a large enough effect; inconclusive = small, poorly fitted or top-dose-only effect, or another doubt; inactive = no such curve, though single readings can be large; an effect the other way counts as inactive or inconclusive. % is set by controls: 0 for no effect and ±100 for the full control effect; potency is the fitted concentration of half-maximal effect.

SMILES	FLuc inh	HEK cytotox	3T3 cytotox	hNpr1 antagonist
Cc1ccc(C2Cn3nnc(C(=O)N4CCC(C(=O)NCc5ccccc5F)CC4)c3CO2)cc1 (stereo not given)	22.4µM*	-1.0%	i	2.4%
Cc1ccc(-c2cccc(CN3CCCC(NC(=O)Cc4ccccc4)C3)c2)cc1Cl (stereo not given)	nt	i	-3.0%	nt
COc1ccccc1C(=O)N1CCC(Cc2nncn2-c2ccccc2)CC1	nt	1.2%	i	nt
CCN1CCN(CC(=O)NCc2ccc3[nH]c(-c4ccc(F)cc4)c(C)c3c2)CC1	?	17.8µM*	22.4µM*	0.0%
CNC(=O)[C@H]1C[C@]2(CCCCN(CCO)C2=O)N(C(=O)CC(C)(C)C)[C@H]1c1ccccc1	nt	-7.7%	?	nt
CNC(=O)c1cc(C2CC2)nc2c1c(C1CCN(C(=O)Cc3ccc(F)cc3)CC1)nn2C	nt	?	-10.1%	nt
Cc1cc(-c2cnc(Nc3ccc(F)cc3)c3c2CCO3)ccn1	i	?	?	-17.7%[70.6 µM]
COc1ccc(NC(=O)c2ccc3c(c2)C2(CCCN(C)C2)CN3C)cc1 (stereo not given)	i	?	?	0.2%[70.6 µM]
O=C(CCn1cncn1)N1CCOc2c(O)cc(-c3cccc(Cl)c3)cc2C1	i	?	?	6.7%
Cc1ccc(C)c(-c2cc3c(=O)n(CCNC(=O)c4ccc5ccccc5n4)ccn3n2)c1	i	35.5µM*	?	-18.5%
CN1CCC2(C1)CN(Cc1ccccc1)c1ccc(C(=O)NC3CCC3)cc12 (stereo not given)	i	?	79.4µM*	-3.7%[70.6 µM]
O=C(CC1CCOC2(CCN(C(=O)c3cccs3)CC2)C1)N1CCCC1 (stereo not given)	nt	-8.3%	-17.1%	nt
COc1ccc(NC(=O)c2ccc3c(c2)N(C)C2CCCCCN2C3=O)cc1Cl (stereo not given)	i	44.7µM*	39.8µM*	-7.4%
COc1cccc(CNC(=O)C2CCCN(c3nccc(Nc4ccccc4OC)n3)C2)c1 (stereo not given)	nt	?	31.6µM*	nt
COc1ccc(CCN2CCC(CN(C)C(=O)NCc3ccccc3)CC2)cc1	i	-4.5%	-23.0%	0.5%
Cc1ccc(C2NC(=O)N(CC(=O)Nc3cc(F)cc(F)c3)C3=C2C(=O)OC3)cc1 (stereo not given)	i	?	?	-25.6%
CCOC(=O)NC1CCCN(Cc2cccc(-c3ccc(C)c(Cl)c3)c2)C1 (stereo not given)	nt	39.8µM*	?	nt
COc1ccc(S(=O)(=O)NC2CCN(c3ccc(=O)n(C)n3)CC2)cc1	nt	?	-44.7%	nt
COC(=O)CNC(=O)C1CCCN1Cc1ccc(-c2cncnc2)cc1 (stereo not given)	nt	-13.2%	?	nt
COc1ccc(OCC(O)CN2CCC(=O)N(C3CCCC3)Cc3ccccc32)cc1 (stereo not given)	nt	39.8µM*	?	nt
Cc1ccc(-c2cccc(CN3CCCC3C(=O)NCc3ccccc3)c2)cc1Cl (stereo not given)	nt	50.1µM*	44.7µM*	nt
OCC1CN(c2ccncn2)CC12CCN(Cc1ccc(F)c(F)c1)CC2 (stereo not given)	i	?	?	-14.1%
Cc1ccc(C2Cn3cnc(C(=O)N4CCC(C(=O)NCc5ccccc5Cl)CC4)c3CO2)cc1 (stereo not given)	35.5µM*	?	-34.0%	-6.0%
CCCc1nc(NCc2c(F)ccc(OC)c2F)c2cnn(C)c2n1	i	?	?	?
CNC(=O)c1cc(C)nc2onc(C3CCN(C(=O)c4ccc(Cl)nc4)C3)c12 (stereo not given)	nt	-8.7%	-20.7%	nt
SMILES	FLuc inh	HEK cytotox	3T3 cytotox	hNpr1 antagonist
CCc1ncc2c(N3CC4CCC(C3)N4CC(F)(F)F)nc3ccccc3n12	nt	39.8µM*	?	nt
O=C1NCCCCCCN[C@H]2C[C@H](c3nc(-c4cccnc4)no3)C[C@@H]12	i	-11.1%	-8.6%	5.2%
O=C1c2cc(N3CCOCC3)nc(-c3ccc(CO)cc3)c2CN1Cc1ccccc1	i	-10.1%[172 µM]	?	0.9%[70.6 µM]
O=C(NCCc1cnc[nH]1)C1CC(=O)N(c2n[nH]c3ccccc23)C1 (stereo not given)	i	3.5%	i	0.6%
Cc1nn(-c2ccccc2)c2c1C(C(C)C)N(C1CN(C(=O)Cc3ccccc3)C1)C2=O (stereo not given)	nt	50.1µM*	?	nt
CCCNC(=O)[C@@H]1Cc2cn(Cc3nccn3C)c3cccc(c23)[C@H](CC(C)C)N1	i	44.7µM*	100µM*	-2.4%[70.6 µM]
CO[C@@](C(=O)N1CCOC[C@H]1c1ncc(-c2ccccc2)[nH]1)(c1ccccc1)C(F)(F)F	i	?	44.7µM*	-26.5%

Source: PubChem BioAssay
